{
  "source": "PubChem BioAssay",
  "note": "Active and inactive are the calls of the source.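 Rule for the calls: active = visual image review flags a hit and inhibition of aggregation exceeds 20%; inconclusive = visual hit but inhibition at or below 20%; inactive = no hit on visual image review.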",
  "data": [
    {"assay": "reduction of polyQ htt aggregates in cells – imaging, exon1htt(103Q)mCFP cells, high-content imaging, primary screen (AID 483);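 note: compound exposure lasted 3 days before fixation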;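 for nuclei count: percent of the per-plate median nuclei count of sample wells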", "conditions": "exon1htt(103Q)mCFP cell line, aggregate imaging, at 2 µM; inhibition of aggregation: stronger effect = higher value; nuclei count: measured here: cell count, toxicity", "units": {"nuclei count": "%"}, "values": [
      {"smiles": "COc1ccc(C2CC(c3ccc(Cl)cc3)Nc3nc(NC(=O)c4ccco4)nn32)cc1", "note": "(stereo not drawn)", "nuclei count": 98.1, "inhibition of aggregation": "-6.2% (inactive)"},
      {"smiles": "CCn1nccc1C(=O)Nc1nccs1", "nuclei count": 108, "inhibition of aggregation": "-32.5% (inactive)"},
      {"smiles": "FC(F)(F)c1nnc2ccc(NCn3nnc4ccccc43)nn12", "nuclei count": 85.2, "inhibition of aggregation": "18.9% (inactive)"},
      {"smiles": "O=C(NC(C(=O)c1ccccc1)n1ccc(=O)[nH]c1=O)c1ccccc1", "note": "(stereo not drawn)", "inhibition of aggregation": "-13% (inactive)", "nuclei count": 104},
      {"smiles": "COc1ccc(N2C(=O)C(Cl)=C(Nc3c(C)n(C)n(-c4ccccc4)c3=O)C2=O)cc1", "inhibition of aggregation": "-20.7% (inactive)", "nuclei count": 95.1},
      {"smiles": "Cc1cc(C)nc(N2CCCC(C(=O)Nc3nc4ccc(S(C)(=O)=O)cc4s3)C2)n1", "note": "(stereo not drawn)", "nuclei count": 117, "inhibition of aggregation": "2.6% (inactive)"},
      {"smiles": "CCc1nnc(NC(=O)c2ccc(S(=O)(=O)NC3CCCCC3)cc2)s1", "nuclei count": 107, "inhibition of aggregation": "20.7% (inactive)"},
      {"smiles": "CC(C)C(=O)Nc1cccc(NC(=O)c2cccnc2)c1", "nuclei count": 95.6, "inhibition of aggregation": "-20.9% (inactive)"},
      {"smiles": "CCn1c(Cc2ccccc2)nnc1SCC(=O)Nc1nc2ccccc2s1", "inhibition of aggregation": "-25.5% (inactive)", "nuclei count": 115},
      {"smiles": "S=c1[nH]c2ccc(Cl)cc2[nH]1", "inhibition of aggregation": "-4% (inactive)", "nuclei count": 91.1},
      {"smiles": "CCOc1ccc2nc(SCC#N)c(C#N)cc2c1", "nuclei count": 14.5, "inhibition of aggregation": "-3.9% (inactive)"},
      {"smiles": "Cc1nc(C)c(C(=O)OCC(=O)N2CCN(c3ccccc3)CC2)s1", "nuclei count": 99.4, "inhibition of aggregation": "-3.6% (inactive)"},
      {"smiles": "COc1ccc(C(NC(=O)c2ccco2)c2ccc(OC)c(OC)c2)cc1", "note": "(stereo not drawn)", "inhibition of aggregation": "-4.2% (inactive)", "nuclei count": 104},
      {"smiles": "Cc1nn(-c2ccccc2)c2c1C(c1c(C)[nH]c(C#N)c1C)C(C#N)=C(N)O2", "note": "(stereo not drawn)", "inhibition of aggregation": "9.2% (inactive)", "nuclei count": 86}
    ]}
  ]
}
